Here are results for 33 compounds from PubChem BioAssay (Tox21).

Molecules are shown by their SMILES. Values without a mark were called inactive. Results filed as inconclusive are left out. The source made the active and inactive calls. Unless noted, calls follow the shape of the dose curve; as a rule, active = well fitted curve in the direction sought with a large enough effect in the repeat runs; inconclusive = weak or mixed curves; inactive = no such curve, though single readings can be large; an effect the other way counts as inactive or inconclusive.
% is scaled to controls: 0 for no effect and ±100 for the full control effect.

One assay in a line: qHTS assay for small molecule disruptors of the mitochondrial membrane potential - cell viability (AID 720634; calls by dose curve;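 also: human HepG2 liver cancer cells; nearly all actives have a fitted effect of over 20% in size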). The following applies: HepG2 viability, ATP luminescence (CellTiter-Glo), 1 h; series mostly up to 83.2 µM; activity change, negative = cytotoxicity: at the top concentration. Summed up: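 ATP-based luminescent viability readout (CellTiter-Glo, 30 min, room temperature) in HepG2 cells multiplexed with the m-MPI membrane potential dye; compound exposure lasted 1 hr at 37 C.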
On the technique in general: Quantitative high-throughput screening tests each substance at several concentrations.
Turning to `CCCCC/C=C\C/C=C\C/C=C\CCCCC(=O)O`, the “activity change, negative = cytotoxicity” value was 1.8%.

As for `O=S(=O)(O)c1cc(O)c2c(N=Nc3ccc(Nc4ccccc4)c4c(S(=O)(=O)O)cccc34)cc(S(=O)(=O)O)cc2c1`, the “activity change, negative = cytotoxicity” value was -5.95%.

With `Nc1nc(=O)n([C@@H]2CS[C@H](CO)O2)cc1F`, the “activity change, negative = cytotoxicity” value was 12%.

Take `COc1ccc(C[C@@H](C)NC[C@H](O)c2ccc(O)c(NC=O)c2)cc1`: the “activity change, negative = cytotoxicity” value is 12.6%.

The next assay can be described thus: qHTS assay for small molecule disruptors of the mitochondrial membrane potential (AID 720635). Also: potency is read from the fitted curve at half-maximal effect. The conditions noted are these: HepG2 mitochondrial membrane potential, Mito-MPS dye ratio; series mostly up to 83.2 µM; ratio activity, negative = MMP loss: at the top concentration. A digest of the protocol: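 Mitochondrial membrane potential tracked with Mito-MPS dye, red aggregates (ex 540/em 590 nm) against green monomers (ex 490/em 535 nm). Compound treatment 1 hr at 37C, dye 30 min in HepG2.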
For the compound `CCC(=O)O[C@@H]1CC(=O)O[C@H](C)C/C=C/C=C/[C@H](O)[C@H](C)C[C@H](CC=O)[C@H](O[C@@H]2O[C@H](C)[C@@H](O[C@H]3C[C@@](C)(O)[C@@H](OC(=O)CC)[C@H](C)O3)[C@H](N(C)C)[C@H]2O)[C@H]1OC`, the “ratio activity, negative = MMP loss” value was 18.2% [at 39.1 µM].

As to `CCCCC(=O)OCC(=O)[C@]1(O)Cc2c(O)c3c(c(O)c2[C@@H](O[C@H]2C[C@H](NC(=O)C(F)(F)F)[C@H](O)[C@H](C)O2)C1)C(=O)c1c(OC)cccc1C3=O`, the Potency is 1.19 µM (active).

As for `[O]=[Bi][O][Bi]=[O]`, the “ratio activity, negative = MMP loss” value is 16.5%.

Turning to `CC[C@@]1(O)C[C@H](O[C@H]2C[C@H](N(C)C)[C@H](O[C@H]3C[C@H](O)[C@H](O[C@H]4CCC(=O)[C@H](C)O4)[C@H](C)O3)[C@H](C)O2)c2c(cc3c(c2O)C(=O)c2c(O)cccc2C3=O)[C@H]1C(=O)OC`, the Potency was 1.68 µM (active).

With `CCCCCCCCCCCCCC[n+]1ccc(C)cc1`, the Potency was 13.3 µM (active).

Regarding `Cc1cc(Nc2ccccc2C(=O)O)ccc1Cl`, the Potency was 11.9 µM (active).

Take `C#C[C@]1(O)CC[C@H]2[C@@H]3CCC4=C/C(=N/O)CC[C@@H]4[C@H]3CC[C@@]21CC`: the Potency was 10.6 µM (active).

For `Cc1cccc(C)c1Nc1ncccc1C(=O)O`, the Potency is 23.7 µM (active).

As for `C=Cc1c(C)c2cc3nc(cc4[nH]c(cc5nc(cc1[nH]2)C(C)=C5CCC(=O)OC)c(CCC(=O)O)c4C)[C@@]1(C)C3=CC=C(C(=O)OC)[C@H]1C(=O)OC`, the Potency is 1.88 µM (active).

As to `CC(=O)Nc1ccc(NC(=S)NC(=O)c2ccc(C(C)(C)C)cc2)cc1`, the Potency is 2.11 µM (active).

As for `CCCCCCCC(=O)CC[C@@H]1[C@@H](C/C=C\CCCC(=O)OC(C)C)[C@@H](O)C[C@H]1O`, the Potency was 26.6 µM (active).

Regarding `NC(=O)OC[C@@H]1[C@H](NC(=O)/C(=N\OCC(=O)O)c2csc(N)n2)C(=O)N1S(=O)(=O)O`, the “ratio activity, negative = MMP loss” value is -26.2%.

In the case of `CCCCCCCCCCCCOCCCN`, the “ratio activity, negative = MMP loss” value was 23.7%.

With `O=C(O)C1CCCN1` (configuration not stated), the “ratio activity, negative = MMP loss” value is 20.2%.

On to `Nc1nc(=O)n([C@@H]2CS[C@H](CO)O2)cc1F`, for which the “ratio activity, negative = MMP loss” value was 12.5%.

Another assay can be described thus: qHTS assay to test for compound auto fluorescence at 590 nm (red) in HepG2 cells (AID 720674). Also: potency is read from the fitted curve at half-maximal effect. The conditions noted are these: HepG2 autofluorescence, red 540/590 nm, 1 h; series mostly up to 46 µM; fluorescence, relative to Rose Bengal: at the top concentration. A digest of the protocol: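 Red autofluorescence (Ex/Em 540/590 nm, Rose Bengal sodium equivalents) was measured in HepG2 cells, 2,000 per well in MEM plus 10% FBS, plated overnight at 37 C. Readings were taken 1 hr after adding 23 nL compound or DMSO, at 37 C and 5% CO2.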
Turning to `CCC(=O)O[C@@H]1CC(=O)O[C@H](C)C/C=C/C=C/[C@H](O)[C@H](C)C[C@H](CC=O)[C@H](O[C@@H]2O[C@H](C)[C@@H](O[C@H]3C[C@@](C)(O)[C@@H](OC(=O)CC)[C@H](C)O3)[C@H](N(C)C)[C@H]2O)[C@H]1OC`, the “fluorescence, relative to Rose Bengal” value is 0.31% [at 18.6 µM].

For `CCCCC(=O)OCC(=O)[C@]1(O)Cc2c(O)c3c(c(O)c2[C@@H](O[C@H]2C[C@H](NC(=O)C(F)(F)F)[C@H](O)[C@H](C)O2)C1)C(=O)c1c(OC)cccc1C3=O`, the “fluorescence, relative to Rose Bengal” value is 3.17%.

On to `[O]=[Bi][O][Bi]=[O]`, for which the “fluorescence, relative to Rose Bengal” value is 0.712%.

For `CC[C@@]1(O)C[C@H](O[C@H]2C[C@H](N(C)C)[C@H](O[C@H]3C[C@H](O)[C@H](O[C@H]4CCC(=O)[C@H](C)O4)[C@H](C)O3)[C@H](C)O2)c2c(cc3c(c2O)C(=O)c2c(O)cccc2C3=O)[C@H]1C(=O)OC`, the “fluorescence, relative to Rose Bengal” value is 0.577%.

Take `CC(C)(C)c1ccc(CN2CCN(C(c3ccccc3)c3ccc(Cl)cc3)CC2)cc1` (configuration not stated): the “fluorescence, relative to Rose Bengal” value was 0.443%.

As to `CCCCCCCCCCCCCC[n+]1ccc(C)cc1`, the “fluorescence, relative to Rose Bengal” value is -0.466%.

With `Cc1cc(Nc2ccccc2C(=O)O)ccc1Cl`, the “fluorescence, relative to Rose Bengal” value is 0.0707%.

Regarding `CN1CCN(CCC=C2c3ccccc3Sc3ccc(S(=O)(=O)N(C)C)cc32)CC1`, the “fluorescence, relative to Rose Bengal” value is -0.457%.

Turning to `CCC(=O)c1ccc2c(c1)N(CCCN1CCN(CCO)CC1)c1ccccc1S2`, the “fluorescence, relative to Rose Bengal” value was 0.516%.

For the compound `CC1CCCC1`, the “fluorescence, relative to Rose Bengal” value was -0.0509% [at 91.3 µM].

With `O=C(O)c1c(Cl)c(Cl)c(Cl)c(Cl)c1-c1c2cc(I)c(=O)c(I)c-2oc2c(I)c(O)c(I)cc12`, the Potency was 11.2 µM (active).

As for `C=C1C(=O)O[C@H]2[C@H]1CC/C(C)=C\CC[C@@]1(C)O[C@@H]21`, the “fluorescence, relative to Rose Bengal” value is -0.823%.

With `C#C[C@]1(O)CC[C@H]2[C@@H]3CCC4=C/C(=N/O)CC[C@@H]4[C@H]3CC[C@@]21CC`, the “fluorescence, relative to Rose Bengal” value was 0.147%.

Turning to `Cc1cccc(C)c1Nc1ncccc1C(=O)O`, the “fluorescence, relative to Rose Bengal” value is 0.401%.

With `C=Cc1c(C)c2cc3nc(cc4[nH]c(cc5nc(cc1[nH]2)C(C)=C5CCC(=O)OC)c(CCC(=O)O)c4C)[C@@]1(C)C3=CC=C(C(=O)OC)[C@H]1C(=O)OC`, the “fluorescence, relative to Rose Bengal” value was -0.494%.

For the compound `O=C1CSC2(CCN(CCCN3c4ccccc4Sc4ccc(Cl)cc43)CC2)N1`, the “fluorescence, relative to Rose Bengal” value was -0.0633%.

Take `Cc1ccccc1`: the Potency result is “inactive”.

As for `CC(C)[C@@H](C)/C=C/[C@@H](C)[C@H]1CC[C@H]2/C(=C/C=C3\C[C@@H](O)CC[C@@H]3C)CCC[C@]12C`, the “fluorescence, relative to Rose Bengal” value was -1.14%.

For `CC(=O)Nc1ccc(NC(=S)NC(=O)c2ccc(C(C)(C)C)cc2)cc1`, the “fluorescence, relative to Rose Bengal” value was -0.283%.

`CC1(C)S[C@@H]2[C@H](NC(=O)C3(N)CCCCC3)C(=O)N2[C@H]1C(=O)O`: the “fluorescence, relative to Rose Bengal” value is -0.26%.

Consider `CCCCCCCC(=O)CC[C@@H]1[C@@H](C/C=C\CCCC(=O)OC(C)C)[C@@H](O)C[C@H]1O`, for which the “fluorescence, relative to Rose Bengal” value is -0.176%.

Regarding `COc1ccc(C[C@H](C)NC[C@@H](O)c2ccc(O)c(NC=O)c2)cc1`, the “fluorescence, relative to Rose Bengal” value is 0.9%.

Take `CO[C@@H]1[C@@H](O[C@@H]2O[C@H](C)[C@@H](O[C@H]3C[C@@](C)(O)[C@@H](OC(=O)CC(C)C)[C@H](C)O3)[C@H](N(C)C)[C@H]2O)[C@@H](CC=O)C[C@@H](C)C(=O)/C=C/C2OC2C[C@@H](C)OC(=O)C[C@H]1OC(C)=O` (some centres not stated): the “fluorescence, relative to Rose Bengal” value is 0.336%.

On to `CCN(CC)CCOc1ccc(-c2nc3cc(Cl)ccc3s2)cc1`, for which the “fluorescence, relative to Rose Bengal” value was 0.0052%.

On to `OCC(O)CO`, for which the Potency entry is “inactive”.

In the case of `Cc1cc2nc3c(=O)[nH]c(=O)nc-3n(C[C@H](O)[C@H](O)[C@H](O)COP(=O)(O)OP(=O)(O)OC[C@H]3O[C@@H](n4cnc5c(N)ncnc54)[C@H](O)[C@@H]3O)c2cc1C`, the “fluorescence, relative to Rose Bengal” value was 0.321%.

For `NC(=O)OC[C@@H]1[C@H](NC(=O)/C(=N\OCC(=O)O)c2csc(N)n2)C(=O)N1S(=O)(=O)O`, the “fluorescence, relative to Rose Bengal” value was 0.456%.

In the case of `CCCCCCCCCCCCOCCCN`, the “fluorescence, relative to Rose Bengal” value was 0.0219%.

Turning to `O=C(O)C1CCCN1` (configuration not stated), the “fluorescence, relative to Rose Bengal” value is 0.0765%.

Turning to `CCCCC/C=C\C/C=C\C/C=C\CCCCC(=O)O`, the “fluorescence, relative to Rose Bengal” value is -0.136%.

As for `O=S(=O)(O)c1cc(O)c2c(N=Nc3ccc(Nc4ccccc4)c4c(S(=O)(=O)O)cccc34)cc(S(=O)(=O)O)cc2c1`, the “fluorescence, relative to Rose Bengal” value was 0.0155%.

With `Nc1nc(=O)n([C@@H]2CS[C@H](CO)O2)cc1F`, the “fluorescence, relative to Rose Bengal” value is 0.788%.

`COc1ccc(C[C@@H](C)NC[C@H](O)c2ccc(O)c(NC=O)c2)cc1`: the “fluorescence, relative to Rose Bengal” value is 0.0399%.
